Sampled rows, rich in hits. Any-hit rate of the full collection: about 6.9%.
Vif-A3G inh: inhibitors of Vif-APOBEC3G interaction | Q9HC16 | HeLa A3G-eYFP + Vif (tagged APOBEC3G with the HIV-1 protein that degrades it), YFP fluorescence, overnight | Potency, µM (titrated, usually from 46.1 µM), inactives show at the highest dose activity, negative = active, actives largely listed as inhibitors | 410,000 tested, 0.076% active | AID 602310; further: potency means the concentration at half of the fitted maximal effect; on the % scale 0 is the no-effect control and ±100 the full control effect; nearly all actives have a fitted effect of over 60% in size
Target sequence (Q9HC16 whole entry, looked up): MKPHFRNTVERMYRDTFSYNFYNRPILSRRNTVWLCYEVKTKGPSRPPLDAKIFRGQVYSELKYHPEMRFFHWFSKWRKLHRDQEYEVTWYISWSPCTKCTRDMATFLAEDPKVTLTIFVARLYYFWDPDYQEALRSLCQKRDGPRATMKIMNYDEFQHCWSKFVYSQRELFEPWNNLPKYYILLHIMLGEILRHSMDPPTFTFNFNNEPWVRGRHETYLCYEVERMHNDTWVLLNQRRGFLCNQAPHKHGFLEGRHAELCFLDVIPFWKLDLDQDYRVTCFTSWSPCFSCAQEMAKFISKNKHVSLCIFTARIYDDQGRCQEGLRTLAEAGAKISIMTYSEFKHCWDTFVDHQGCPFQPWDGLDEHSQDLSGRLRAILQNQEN
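Read-out is eYFP fluorescence (Ex 488/Em 500-530) from Vif-expressing HeLa A3G-eYFP cells; more signal means A3G escaped Vif-mediated degradation. Cells plated overnight, compound pinned in, incubated overnight at 37 deg C.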
IL1B secr inh: inhibitors of inflammasome signaling (IL-1 beta secretion) | 360,000 tested, 4.7% active | activity change, % at 57.5 µM | THP-1 LPS/ATP IL-1B secretion, AlphaLISA, 16 h; hits give low values; in the data active means activity change below about -50%; inconclusive means mostly about -30% to -49%; further: on the % scale 0 is the no-effect control and ±100 the full control effect
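Secreted IL-1B measured by AlphaLISA bead assay after 16 h compound exposure of THP-1 cells; compounds (final up to 57.5 uM) added 1 h before LPS (250 ng/mL) and ATP (1.25 mM) stimulation; lower signal means less secretion.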
SW480 rerep: induces DNA re-replication in SW480 colon adenocarcinoma cells; AID 624297; SW480 DNA re-replication, Hoechst DNA content imaging, 48 h; Potency, µM (highest dose often 46.1 µM), for the others: at the highest dose re-replication activation, usual class: activators; 340,000 tested, 1.8% active; further: potency means the concentration at half of the fitted maximal effect; % of control where 0% means no effect; nearly all actives have a fitted effect of over 55% in size
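Hoechst fluorescence of nuclei (405 nm excitation, 500-530 nm emission) measured by plate-scanning imager after 48 hr compound exposure at 37 C; re-replication scored as increased number of nuclei with elevated intensity.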
Giardia killer: kills Giardia lamblia; Giardia lamblia trophozoite viability; activity change, % at 7.66 µM, hits read low; 340,000 tested, 0.15% active; in the data active means activity change below about -80%; inconclusive means between about -30% and that limit;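 further: parasites exposed to compound for two days anaerobically before the ATP read; on the % scale 0 is the no-effect control and ±100 the full control effect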
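ATP-content bioluminescence gauges trophozoite survival. Cells (100/well) receive compound and incubate anaerobically for 48 hrs at 37 deg C; detection reagent follows for 15-30 min at room temperature.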
MCF10A rereplic: DNA re-replication induction in MCF 10a cells. MCF 10A DNA re-replication, Hoechst nuclear intensity, 48 h. Potency, µM (top dose mostly 46.1 µM), for inactives: top-dose activity, positive = re-replication, actives largely listed as activators. 350,000 tested, 2.9% active. AID 624296; further: potency means the concentration at half of the fitted maximal effect; % of control where 0% means no effect; nearly all actives have a fitted effect of over 50% in size
Vif-A3F inh: blocks the Vif interaction with APOBEC3F | HeLa A3F-eYFP + Vif (tagged APOBEC3F with the HIV-1 protein that degrades it), YFP fluorescence increase | Potency, µM (highest dose often 46.1 µM), for the others: at the highest dose activity, negative = active | 390,000 tested, 0.2% active | AID 602313; further: potency means the concentration at half of the fitted maximal effect; % of control where 0% means no effect; nearly all actives have a fitted effect of over 65% in size
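HeLa cells stably expressing Vif plus C-terminally eYFP-tagged A3F were seeded, incubated overnight at 37 deg C, dosed with compound, incubated overnight again at 37 deg C. Yellow fluorescence (Ex 488/Em 500-530) reported blocked Vif-mediated A3F-eYFP degradation.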
An asterisk follows results filed as active; ? = inconclusive; nt = not tested or not shown. Unless noted, the call rests on the fitted dose curve; in most records, active means well fitted curve in the direction sought with a large enough effect; inconclusive means small, poorly fitted or top-dose-only effect, or another doubt; inactive means no such curve, though single readings can be large; an effect the other way counts as inactive or inconclusive.

SMILES	Vif-A3G inh	IL1B secr inh	SW480 rerep	Giardia killer	MCF10A rereplic	Vif-A3F inh
CCOC(=O)[C@@H](C)N(C(=O)OC(C)(C)C)S(=O)(=O)N(Cc1ccccc1)[C@@H](C(=O)OC)C(C)C	-2%	nt	nt	nt	nt	nt
COc1ccc(C23CC4CC(CC(C4)C2)C3)cc1C(=O)NCCN(C)C	6%	-13	?	-17	?	-15%
c1ccc2c(c1)ncn2CCCOc1ccc2c(c1)CCC2	3%	-53*	26%	3	?	2%
COc1ccccc1Cn1c(=S)[nH]c2cc(C(=O)NCC3CCCO3)ccc2c1=O (centres undefined)	-1%	-1	1%	34	-1%	7%
COc1cc(OC)c(NC(=O)c2noc3c2CSc2ccccc2-3)cc1Cl	4%	nt	nt	nt	nt	0%
Cc1ccc2c(=O)c(C(=O)c3cccc(Cl)c3)cn(CC(=O)Nc3ccccc3C(F)(F)F)c2n1	1%	nt	nt	nt	nt	1%
Oc1ccc(C[C@@H]2CNCCN2CCc2cc(C(F)(F)F)cc(C(F)(F)F)c2)cc1	-9%	-67*	14%	31	?	9%
C=CCOC(=O)C1=C(C)NC(SCC)=C(C#N)C1c1ccc(Cl)cc1 (centres undefined)	0%	-26	?	-6	23µM*	-17%
CCN1C(=O)CSC1=Nc1ccc(C(=O)O)cc1	1%	39	7%	8	-13%	17%
COc1ccc(OC(=O)c2cccc([N+](=O)[O-])c2)c(C(=O)/C=C/c2cccs2)c1	-26%	-53*	?	-2	?	-13%
CCOc1ccc(Nc2nn(-c3ccc(OC(F)(F)F)cc3)nc2C(C)=O)cc1	3%	nt	nt	nt	nt	12%
CCOC(=O)CCCSc1nc(-c2ccc3c(c2)OCO3)cc(C(F)(F)F)c1C#N	0%	13	?	2	1%	-2%
COc1ccc(NC(=O)CSc2nc3ccccc3c3nc4ccccc4n23)cc1	-23%	17	?	-1	?	2%
CCc1ccc(-n2c(=O)c3cccnc3n2CC(=O)Nc2cc(F)ccc2F)cc1	-17%	nt	nt	nt	nt	0%
CCCCC(=O)Nc1c(C(=O)N2CCN(c3ccccc3)CC2)oc2ccccc12	2%	nt	nt	nt	nt	10%
CC(=O)OC[C@H]1O[C@@H](O/N=C/[C@@H](C)[C@H](OCc2ccccc2)C(C)C)[C@H](OC(C)=O)[C@@H](OC(C)=O)[C@@H]1OC(C)=O	nt	nt	8%	nt	1%	nt
COC(=O)c1ccc(NC(=O)Nc2ccc(F)cc2F)cc1	4%	-53*	3%	-5	-7%	9%
CCCCCCCCCCCCCCCC[N+](C)(C)Cc1ccccc1	nt	nt	?	nt	13µM*	nt
CN(C)CCNc1cc(N2CCN(C)CC2)ncn1	1%	nt	nt	nt	nt	nt
Cc1cc(OC(C)C(=O)NCC(O)c2ccccc2)c2c(C)c(C)c(=O)oc2c1 (centres undefined)	-4%	-52*	-15%	-4	0%	4%
O=C(Nc1ccc(N2CCN(C(=O)c3ccco3)CC2)cc1)c1ccccc1Br	-15%	-62*	-1%	-15	2%	-10%
CCOc1cc(CNCCO)cc(Br)c1OCc1cccs1	2%	-60*	3%	18	-3%	-6%
Cc1ccc2oc(C(=O)Nc3sc4c(c3C(=O)NCc3ccccc3)CCCC4)cc(=O)c2c1	-3%	nt	nt	nt	nt	0%
CCCc1ccc(C(=O)NC(=O)c2ccccc2O)cc1	-5%	34	3%	-20	?	-1%
O=C(NC(c1ccc(Cl)cc1)c1cnccn1)C1CCN(CCCOc2ccccc2)CC1 (centres undefined)	1%	-58*	nt	nt	nt	nt
CCOC(=O)c1c(SCC(=O)Nc2nccs2)nc(C)c(C)c1C	-8%	-7	28%	6	16µM*	2%
Cn1ncc(Br)c1C(=O)N1CCc2ccccc21	-1%	16	0.52µM*	-6	4%	2%

Screening data (PubChem BioAssay)
